Consider 40 sequences from the OligoGym collection.
Further: reference of the scale not given here.

The first experiment addresses CCL13. As to the kind of experiment: pooled miR-30 sensor sort-seq; sequence = guide strand. The following applies: shRNA.
ATCTTCTTACTGCTAAATGTGA registered a sensor-assay potency score (higher = more potent) of -1.06.
For the sequence TAAATGTGAAGCAGCAAGTAGA, the sensor-assay potency score (higher = more potent) was -1.06.
On the same count and under the same terms, for TGCAAGGAGATCTTCTTACTGC the value was -0.0125.

In another experiment the target is CCL23. Described as above. To be noted: shRNA.
On to TAGTAGCATGGAATCTGTCCAG, for which the sensor-assay potency score (higher = more potent) was -0.782.
Sequence TCATGAACTCTGTCTCTGCATC showed a sensor-assay potency score (higher = more potent) of -0.664.
TTGGAGCACTCGCTGTTCGTTT had a sensor-assay potency score (higher = more potent) of -0.72.
Turning to TGAACTTGCTTATCACTGGGGT, the sensor-assay potency score (higher = more potent) stood at 0.574.
Turning to TCCAAGGGCAGTAACAAGCATG, the sensor-assay potency score (higher = more potent) is -1.61.
For AGTAGCATGGAATCTGTCCAGA, the sensor-assay potency score (higher = more potent) is -1.79.
TCTGTCTCTGCATCTTTTGTGA returned a sensor-assay potency score (higher = more potent) of -0.455.
TTTGACATCATGAACTCTGTCT registered a sensor-assay potency score (higher = more potent) of 0.483.
Take TCTCACGCAAACCTGAACTTGC: the sensor-assay potency score (higher = more potent) was -0.191.
TTCAAAGTAACTCTCCAGGAGT: the sensor-assay potency score (higher = more potent) was -0.524.
On to TGAACTCTGTCTCTGCATCTTT, for which the sensor-assay potency score (higher = more potent) is -0.137.
As to TCTGCATCTTTTGTGACCCGGG, the sensor-assay potency score (higher = more potent) is -0.271.

For a further experiment, the target named is CCL26. The description is as above. To be noted: shRNA.
TTCTTGCCTCTTTTGGTAGTGA: the sensor-assay potency score (higher = more potent) was -0.89.
TAGTGAATATCACAGCCCGCTG showed a sensor-assay potency score (higher = more potent) of -1.27.
The same measure, in the same setting: for TAGCTTCGCACCCAGGTCCAGG the value was -1.45; for TGGATGGGTACAGACTTTCTTG, -1.49; for TTGTGGCTGTATTGGAAGCAGC, -1.27.
Regarding TTGGATATGTCACTCCCACGTG, the sensor-assay potency score (higher = more potent) is -0.51.
In turn, TTGGTAGTGAATATCACAGCCC displayed a sensor-assay potency score (higher = more potent) of -0.403.
On to TATTGGAAGCAGCAGGTCTTGG, for which the sensor-assay potency score (higher = more potent) was -1.48.
With TTTTGGTAGTGAATATCACAGC, the sensor-assay potency score (higher = more potent) was -0.793.
In turn, TCTTTTGGTAGTGAATATCACA registered a sensor-assay potency score (higher = more potent) of -1.4.

The next experiment concerns the target CCL28. Described as above. The following applies: shRNA.
For the sequence TTAACAGTATGGTTGTGCGGGC, the sensor-assay potency score (higher = more potent) was -0.737.
In the case of AATATGATGTGAAACCTCCGTG, the sensor-assay potency score (higher = more potent) turned out to be 0.282.
Regarding TTTTCTTGGCAGCTTGCACTTT, the sensor-assay potency score (higher = more potent) was -0.496.
Same read-out and setting: for TTGCACTTTCATCCACTGCTTA the value was -0.197; for ATATGATGTGAAACCTCCGTGC, -0.448.
Take TTTCTTGGCAGCTTGCACTTTC: the sensor-assay potency score (higher = more potent) was determined as 0.0736.
Same read-out and setting: for TCCTGTGGCAAACATTTCCTTT the value was -1.54.
Regarding TGATGTGAAACCTCCGTGCAAC, the sensor-assay potency score (higher = more potent) is -1.14.
The sequence TTCTTCTGCGCTTGACATGAAG had a sensor-assay potency score (higher = more potent) of -1.32.
The sequence TGCACTTTCATCCACTGCTTAA showed a sensor-assay potency score (higher = more potent) of -1.51.
Sequence ACACATATTCACTCTTTCCAGG gave a sensor-assay potency score (higher = more potent) of -1.19.
For the sequence TTGCCATGGTGTTTCTTCCTGT, the sensor-assay potency score (higher = more potent) is -0.322.

The target in the next experiment is CCNA1. The experiment is described as above. To be noted: shRNA.
TAACAGTTGTCGTTTTGTGTAT showed a sensor-assay potency score (higher = more potent) of -0.217.
Sequence TTTTGTGTATGTATCATCGGTG showed a sensor-assay potency score (higher = more potent) of 0.2.
The sequence TTGTAAACAACATTAGTTGATC had a sensor-assay potency score (higher = more potent) of -0.494.
